Results on 57 sequences are retold here after the supplement of paper PMC11417369.

In all, about 25,000 sequences were measured (“ln(normalized median fluorescence intensity)”: median about 9.7, highest 2% from about 11 on). What follows is part of a selection rich in the highest values, with near analogues and random picks from the rest.

The assay has as its system PfAP2-HC AP2 domain (GST-tagged). Kind of assay: gcPBM binding intensity (ln(normalized median fluorescence intensity)); higher = stronger DNA binding. An outline of the steps:
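Binding intensity is defined as the maximum Masliner-normalised natural-log median intensity across replicate spots for either probe orientation. It was measured on an Agilent 4 × 180k array of primer-extended double-stranded 36-bp intergenic genomic probes and negative controls, to which GST-tagged P. falciparum DNA-binding domains made in E. coli were applied for 1 h in 1× PBS with 1% milk, 0.2 mg/ml BSA, 0.5% salmon testes DNA and 0.03% Triton X-100. Detection was by Alexa488 anti-GST antibody and scanning at 488 nm.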
Consider “AAAAATTTGGCATACACACACACACGCACACGCACA [CACACA_site6422]”, for which the “gcPBM binding intensity (ln)” value was 10.6. Next, “AAATTTATGAACCTAGTGCAGAAATTAAAAAGATGA [GTGCAC_site9396]”: 9.54; “TATAAATAAATATACACACACACATATAAATATGTA [CACACA_site6504]”: 10.4; “ATATATATATATATGTGTACATATAAGATAGAAGAA [XGTACX_site3198]”: 10.2. With “AAAAAAAAAAAACACACACACAAATACAAATACATA [CACACA_site415]”, the “gcPBM binding intensity (ln)” value turned out to be 11.5. The value for “AAAAAAATGAAACACACACACACATATATATATATA [CACACA_site1043]” was 10.4; that for “TACACAAGAAAATTCACACACACACCGATATATATA [CACACA_site6008]” was 10.7. The value for “CCACACTTAAAATACACACACACCAAAAAAAAAAAA [CACACA_site2709]” was 11.3. The value for “GTGTACAGACACAAAATATATACATATATATATATA [CACACA_negctrl_site1796]” was 9.51. With “TATATATAAATAAACACACACAAATATAATAAAAAA [CACACA_site3526]”, the “gcPBM binding intensity (ln)” value came out at 10.9. Next, “ATAGTATACAGACACACACACACACCGATATATATA [CACACA_site8511]”: 10.7. Next, “TTGTATATATTTATATGTACATATATTACTTTTGCT [XGTACX_site2449]”: 9.83.

Consider “TTAAGCCGCAATATGGGTACATAGGAAGAAGGGGAA [XGTACX_site8397]”, for which the “gcPBM binding intensity (ln)” value was 9.56. The value for “CACGCATACAGACACACACACACACGGATATAAATA [CACACA_site6445]” was 11.6; that for “TTTTTTAAAGCCTGTTCATCATCCTTACCTATCAAC [GTGCAC_negctrl_site452]” was 9.49. Next, “TTTTTATGTTATCAAATAAATATAAATATAATTCAT [CACACA_negctrl_site1522]”: 9.32; “CATATATGTGATAACACGCACACAAATGTATAGAAT [CACACA_site2594]”: 10.4.

As to “ACGATGAATATGTAAAGTACGCAAATGTAACAATAT [XGTACX_site728]”, the “gcPBM binding intensity (ln)” value turned out to be 9.91. The value for “GATGATTATATATATACGCACACTTTTTTTTTTTTT [CACACA_site2652]” was 9.94; that for “TTTTTTTTTTTTTTTGCACACACATTGAATTATTAT [CACACA_site198]” was 9.96; that for “ATTTTTTTTATTTTTTCAATATATATATATATATAT [CACACA_negctrl_site1444]” was 9.74. Next, “TATATATATAGACACACACACACATATATATATATA [CACACA_site9366]”: 10.7; “AAAAAAAAAAAAAAAACACACATACACGCACGCACA [CACACA_site7569]”: 10.8. The value for “AATATGTTTTGTTAGGTTGGTGTTGGTAGAATGTTT [CACACA_negctrl_site1563]” was 9.85; that for “TTTCTTTTTTCTGTTATTATTATAAAACGATATTTA [TGCATGCA_negctrl_site167]” was 9.58.

As for “CACAAAGACACAAACACACACACACCCACATACATA [CACACA_site452]”, the “gcPBM binding intensity (ln)” value came to 10.5.

For “TACAAAATGGGGAACACACACATATATAAATAAATA [CACACA_site7751]”, the “gcPBM binding intensity (ln)” value turned out to be 11.1. As for “TAAATTAAAAAACACACACACAAAAAAAAAAAAAAA [CACACA_site2263]”, the “gcPBM binding intensity (ln)” value was 11.2. “AAAAAAACAACATGCACACGCACACCCAAAAAAAGC [CACACA_site72]”: the “gcPBM binding intensity (ln)” value amounted to 10.7. Regarding “AAAGAAAAAAAAAACACACACACACCCATTCAATAT [CACACA_site38]”, the “gcPBM binding intensity (ln)” value was found to be 11.4. Next, “TATCTCATAGTATACACACACACACGCGCACATATA [CACACA_site6917]”: 10.5; “ATGTTACACAGACACACACACATAAAAAAACAAAAA [CACACA_site7516]”: 10.4.

Consider “CACAAAAATAGACACACACACATATAAATAAATATA [CACACA_site6598]”, for which the “gcPBM binding intensity (ln)” value is 10.4. Next, “TACATACATACATACACACACACATATATATACATA [CACACA_site853]”: 11. Take “AATCACAACAGACACACACACAAAAAAAAAAAAAAA [CACACA_site1442]”: the “gcPBM binding intensity (ln)” value was 10.1. Next, “ACATCAAGCGGACACACACACACACCGACAGACACA [CACACA_site4361]”: 10.9; “AAATCATGTTGAAGGGGTACAAAATATGTAATGTTG [XGTACX_site6222]”: 9.82. Consider “ATATATATGTATATAACATGCAACATTTAATAATAA [TGCATGCA_site1018]”, for which the “gcPBM binding intensity (ln)” value was found to be 9.85. The value for “TATATAAATAAACACACACACACCTTATAATTATTA [CACACA_site9345]” was 10.5; that for “GATGTTGCAAAATTCTGTACATATAAATGTATACAT [XGTACX_site5009]” was 9.64; that for “TATTTATTGTGATACTTATATTACTTAATGATTAAA [CACACA_negctrl_site676]” was 9.41. Next, “AAACAAAAAAAATAAGCACACATATATATATATATA [CACACA_site8173]”: 9.7; “ATAATATGAAAACACACACACACACTAGAAAAAAAA [CACACA_site5153]”: 10.9; “TGTTAATTAAAACATCATTAATATTATTAAAAATAC [XGTACX_negctrl_site509]”: 9.36. Consider “CACACGCACGAACACACACACACACGCATATAAATA [CACACA_site6302]”, for which the “gcPBM binding intensity (ln)” value was 10.9. Consider “AAAAAAAAAAAAAAAACACACATACACCCCCACCCA [CACACA_site9117]”, for which the “gcPBM binding intensity (ln)” value amounted to 10.2.

Turning to “ATAAATAAAAAACACACACACACACCCAAAAAAAAA [CACACA_site2624]”, the “gcPBM binding intensity (ln)” value was 10.7. Next, “TATAATTTAACGACATGTACATATAAAAAAATATTT [XGTACX_site2395]”: 9.75.

Take “AAACGTACATAATACACACACATGTATACATATAAA [CACACA_site2048]”: the “gcPBM binding intensity (ln)” value came to 10.2. As for “CAATTTGGTGTACAGGTGCACATGCCTCACGATAAA [GTGCAC_site9650]”, the “gcPBM binding intensity (ln)” value was 9.61. With “TAAACATTTTTGCACGCACACAAAAAAAAAATAAAA [CACACA_site167]”, the “gcPBM binding intensity (ln)” value was determined as 10.3. Next, “ACTAAAAAAATAAACACACAGATTTATATAATATAT [CACACA_site4884]”: 9.83; “AAAAAAAAAAAAAACACACACACATAGACCTCCAAT [CACACA_site3563]”: 11.3.

For “TTTCATTTCACAGACACACACACACCCTATATTTCC [CACACA_site3906]”, the “gcPBM binding intensity (ln)” value was determined as 11.2. As for “TGAACACAGACAAATACACACAAAAAAAATAAATAA [CACACA_site4298]”, the “gcPBM binding intensity (ln)” value amounted to 10.

As for “AAAAAATTATATAAATGTACATTTTGGCTAGACATG [XGTACX_site5977]”, the “gcPBM binding intensity (ln)” value is 9.71. As to “ATTAAATACATTAACACACACACAAATATATACATA [CACACA_site2881]”, the “gcPBM binding intensity (ln)” value was found to be 10.7.
